The structures appear in SMILES notation. Activity calls are given as the source filed them.

The nature of the experiment: viability profiling in MM1S myeloma cells – cell-based, resazurin fluorescence, basal, 24 h, PK04 Diversity Set, profiling panel (AID 1174).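 Further: MM1S multiple myeloma cell line; test concentration not given here.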 The conditions noted are these: higher = more signal, called active from +8 up or from −8 down. For orientation: Alamar Blue is a resazurin reagent that responds to reducing activity.
As to `COCCOC(=O)N1C(=O)[C@@]2(c3cc(C#Cc4ccc(OC)cc4)ccc31)[C@H](C(=O)N1CCCCCCC1)[C@H]1C(=O)O[C@H](c3ccccc3)[C@H](c3ccccc3)N1[C@@H]2c1ccc(O)cc1`, the z-score was 0.0013 (inactive). For `CN(C)C(=O)[C@]1(CCC(=O)OC(C)(C)C)N=C(c2ccc(OCCCO)cc2)O[C@@H]1c1ccccc1`, the z-score was 0.352 (inactive). With `COC(=O)c1c(CC[C@@H](CO)NC(=O)N[C@H](Cn2cc(-c3ccccc3C)nn2)C(C)C)oc(C(C)=O)c1C(=O)OC` the figure was 0.173 (inactive); with `Cc1ccc(S[C@]2(C(=O)O)CC(=O)N(Cc3ccccc3Cl)[C@@H]2c2ccc(CO)cc2)cc1`, -0.465 (inactive). Take `COCCOC(=O)N1C(=O)[C@@]2(c3ccccc31)[C@H](C(=O)N1CCN(c3ncccn3)CC1)[C@H]1C(=O)O[C@H](c3ccccc3)[C@H](c3ccccc3)N1[C@@H]2c1ccc(OCCO)cc1`: the z-score is 0.351 (inactive).

For `COCCOC(=O)N1C(=O)[C@@]2(c3cc(C#Cc4ccc(OC)cc4)ccc31)[C@H](C(=O)N1CCN(c3ncccn3)CC1)[C@H]1C(=O)O[C@H](c3ccccc3)[C@H](c3ccccc3)N1[C@@H]2c1ccccc1OCCO`, the z-score is -0.353 (inactive). Turning to `NCCCCCNC(=O)[C@@H]1C[C@@H]2C(=O)N[C@@H](CCCCN)C(=O)N2[C@@H]1c1cccc(OCCO)c1`, the z-score is 1.11 (inactive). Turning to `COc1ccc([Si](C)(C)[C@H]2[C@H](CCn3cc([C@H](O)c4ccccc4)nn3)O[C@@]3(C(=O)N(Cc4ccc(N5CCC5=O)cc4)c4ccccc43)[C@@H]2C)cc1`, the z-score was -0.771 (inactive). With `O=C1C[C@@](C(=O)NCC(F)(F)F)(c2ccc([N+](=O)[O-])cc2)[C@@H](c2ccc(CO)cc2)N1C1CCCCC1` the figure was -0.39 (inactive). On to `C#CCNC(=O)[C@H](Cc1ccccc1)NC(=O)[C@@H](N=[N+]=[N-])C(C)C`, for which the z-score was 0.633 (inactive). For the compound `C[C@H]1C2=C3C(CC[C@H]4C(OCc5ccc(F)cc5C(F)(F)F)OC[C@](C)([C@@H]34)N(C(=O)OC(C)(C)C)C2)C2COC(=O)OCC21` (stereo partly specified), the z-score is -1.43 (inactive). As to `CC(C)(C)OC(=O)CC[C@]1(C(=O)N2CCOCC2)N=C(c2ccc(OCCCO)cc2)O[C@H]1c1ccccc1`, the z-score is -1.56 (inactive). For the compound `COc1ccc([Si](C)(C)[C@H]2[C@H](CCn3cc([C@H](O)c4ccccc4)nn3)O[C@@]3(C(=O)N(Cc4cccc(N5C(=O)c6cccc7cccc5c67)c4)c4ccccc43)[C@@H]2C)cc1`, the z-score is -1.98 (inactive). With `C=C(C(=O)CC[C@H](OC(=O)c1cccnc1)c1ccc(CO)o1)C(C)C` the figure was -0.323 (inactive); with `C=CC1c2cc(O)c(OC)cc2CCN1Cc1sc2ccccc2c1Cl` (stereo unspecified), -0.467 (inactive). As for `CC(C)(C)OC(=O)CC[C@@]1(C(=O)O)N=C(c2ccc(OCCCO)cc2)O[C@@H]1c1ccccc1CN=[N+]=[N-]`, the z-score is -0.378 (inactive). Next, `CC=CC(O)C1C=CC2C(=O)N(C)C(=O)C2N1N1CCCCC1` (stereo unspecified): -0.986 (inactive). With `CO[C@H]1O[C@H](CO)[C@@H](OC(=O)Nc2ccccc2-c2ccccc2)[C@H](OC(=O)Nc2ccc3c(c2)OCO3)[C@@H]1OC(=O)Nc1ccc2c(c1)OCO2` the figure was -1.38 (inactive); with `O=C1NCC(=O)N2[C@@H]1C[C@@H](C(=O)O)[C@H]2c1ccc(O)cc1`, 0.393 (inactive). As for `C[C@@H](OCc1ccccc1)C1NC(=O)[C@@]23C(=O)N[C@@H](Cc4ccccc4)C2[C@H](C)[C@@]2(C)O[C@H]2C3/C=C/C/C=C\CNC(=O)CNC1=O` (stereo partly specified), the z-score was -0.555 (inactive). With `CCOC(=O)[C@H]1C/C=C/C[C@H](C(=O)OCC)C(=O)O[C@H]2[C@@H](OC)O[C@H](CO)[C@@H](OC(=O)CCc3ccccc3)[C@@H]2OC1=O` the figure was 0.204 (inactive); with `C=C(CCCC)/C(=C/C[C@@H](OC(C)=O)c1ccc(CO)o1)c1cc(C(=O)OC)ccc1OC`, -0.493 (inactive); with `C=CCOC(=O)[C@@H]1[C@H]2C(=O)O[C@H](c3ccccc3)[C@H](c3ccccc3)N2[C@H](c2ccc(OCCOC(=O)[C@H]3C[C@H]4C(=O)N[C@@H](CCCC[N+](C)(C)C)C(=O)N4[C@H]3c3ccc(O)cc3)cc2)[C@@]12C(=O)Nc1ccc(I)cc12`, -0.706 (inactive). `COC1(C)CN(Cc2ccccc2Br)[C@H](/C=C/c2ccccc2)[C@H](Cc2ccccc2)O1` (stereo partly specified): the z-score is 0.832 (inactive). Consider `C=CCN1C(=O)[C@]2(CC=C)N=C(c3ccc(OCCCO)cc3)O[C@@H]2c2ccccc21`, for which the z-score was -3.23 (inactive). Take `CCCC=C(CCC)[C@@H](NP(=O)(c1ccccc1)c1ccccc1)c1ccc(C(F)(F)F)cc1`: the z-score was 0.839 (inactive). For `CC(C)N1C(=O)[C@@]2(c3ccc([N+](=O)[O-])cc3)CC(=O)N(C3CCCCC3)[C@@H]2c2ccc(CO)cc21`, the z-score is 0.927 (inactive). In the case of `CON(C)C(=O)C=C1C[C@@H](c2cccc(Cl)c2)O[C@@H](c2cccc(Cl)c2)O1`, the z-score is 0.0896 (inactive).

Turning to `[N-]=[N+]=NCc1ccccc1C[C@@]1(C(N)=O)N=C(c2ccc(OCCCO)cc2)O[C@@H]1c1ccccc1CN=[N+]=[N-]`, the z-score is -0.833 (inactive).

As to `O=C(O)[C@H]1C[C@H]2C(=O)N3CCC[C@H]3C(=O)N2[C@H]1c1cccc(OCCO)c1`, the z-score was 0.209 (inactive). With `C=C(CCCC)C(=O)CC[C@@H](OC(=O)c1ccccc1-c1ccccc1C(=O)O)c1cccc(OCCO)c1` the figure was -0.348 (inactive); with `[N-]=[N+]=NCc1ccccc1C[C@]1(C(=O)NCC(O)CO)N=C(c2ccc(OCCCO)cc2)O[C@H]1c1ccccc1CN=[N+]=[N-]` (stereo partly specified), -0.449 (inactive); with `C=CCNC(=O)[C@@H]1[C@H]2C(=O)O[C@H](c3ccccc3)[C@H](c3ccccc3)N2[C@H](c2ccc(OCCO)cc2)[C@@]12C(=O)N(C(=O)OCCOC)c1ccc(C#CC3=CCCCC3)cc12`, -0.897 (inactive).

On to `O=C1OCCC=C[C@H]2OC34C=CCN(c5ccc(Cl)cc5)C(=O)[C@H]3N(CCCCCO)C(=O)[C@@H]4C12` (stereo partly specified), for which the z-score is 0.89 (inactive). With `COc1c(C)cc(-c2cc3c(c(-c4ccccc4)n2)[Si](C(C)C)(C(C)C)OC3)cc1C` the figure was 0.416 (inactive); with `CCCCN1CC=CC23O[C@@H]4/C=C\CCC(C)OC(=O)C4[C@H]2C(=O)N(CCCCCCO)[C@@H]3C1=O` (stereo partly specified), 0.234 (inactive).
